The supplement of paper PMC11732987, “Enantioselective OTUD7B fragment discovery through chemoproteomics screening and high-throughput optimisation” (Communications Chemistry, 2025)

Key:
Test in all cases: log2 ratio of Biotin-Ahx-Ub-VS probe labelling (fragment/DMSO); higher = less target engagement (more negative = stronger competition), active = hit call of the paper (q ≤ 0.05, log2 ratio ≤ -1)
Conditions in all cases: compound concentration: 200 uM; treatment time: 3 h
USP19 = target: T1, USP19 (UniProt O94966)
T1 sequence (whole entry): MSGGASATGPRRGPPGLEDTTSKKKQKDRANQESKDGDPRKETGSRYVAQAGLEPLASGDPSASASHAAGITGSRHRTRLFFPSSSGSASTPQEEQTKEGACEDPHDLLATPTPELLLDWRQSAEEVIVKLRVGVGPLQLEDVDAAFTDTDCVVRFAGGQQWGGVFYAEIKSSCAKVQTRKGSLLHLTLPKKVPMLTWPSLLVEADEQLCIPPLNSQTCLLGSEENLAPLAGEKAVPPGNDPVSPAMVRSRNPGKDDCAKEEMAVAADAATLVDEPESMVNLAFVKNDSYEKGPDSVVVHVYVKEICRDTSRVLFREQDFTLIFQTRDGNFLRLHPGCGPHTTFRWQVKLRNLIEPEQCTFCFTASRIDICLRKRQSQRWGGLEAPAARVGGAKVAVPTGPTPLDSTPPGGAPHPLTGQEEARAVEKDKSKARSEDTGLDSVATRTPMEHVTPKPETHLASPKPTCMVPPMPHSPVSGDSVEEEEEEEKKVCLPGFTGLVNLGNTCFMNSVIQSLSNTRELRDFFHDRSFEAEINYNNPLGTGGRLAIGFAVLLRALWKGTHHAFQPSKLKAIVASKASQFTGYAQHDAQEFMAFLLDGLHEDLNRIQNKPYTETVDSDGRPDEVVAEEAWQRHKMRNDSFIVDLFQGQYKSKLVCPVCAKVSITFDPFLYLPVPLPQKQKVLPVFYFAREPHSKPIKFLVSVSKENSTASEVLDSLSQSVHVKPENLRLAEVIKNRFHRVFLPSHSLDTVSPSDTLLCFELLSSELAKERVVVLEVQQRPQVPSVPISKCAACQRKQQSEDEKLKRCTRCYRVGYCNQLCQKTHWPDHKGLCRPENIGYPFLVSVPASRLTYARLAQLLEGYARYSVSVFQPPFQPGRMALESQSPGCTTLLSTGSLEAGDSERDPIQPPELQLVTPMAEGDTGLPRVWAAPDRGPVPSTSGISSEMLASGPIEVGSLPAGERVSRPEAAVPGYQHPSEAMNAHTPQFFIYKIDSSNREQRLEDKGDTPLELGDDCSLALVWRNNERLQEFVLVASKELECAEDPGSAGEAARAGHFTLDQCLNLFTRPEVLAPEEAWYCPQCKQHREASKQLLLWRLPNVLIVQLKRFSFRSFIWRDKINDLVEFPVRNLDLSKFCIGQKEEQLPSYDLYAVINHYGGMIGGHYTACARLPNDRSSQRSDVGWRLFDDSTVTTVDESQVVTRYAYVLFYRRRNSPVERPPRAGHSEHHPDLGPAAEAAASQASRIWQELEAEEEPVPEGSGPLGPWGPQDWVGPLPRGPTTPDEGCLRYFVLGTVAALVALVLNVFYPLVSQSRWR
How it was run: (§1)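 Fragment (200 µM) or vehicle was incubated for 3 h with triplicate HEK293T lysate samples of 495 µg, which were then treated with Biotin-Ahx-Ub-VS at 0.5 µM final for 1 h. Labelled DUBs were enriched on NeutrAvidin, digested with LysC and trypsin, and analysed by diaPASEF LC-MS/MS. Values are average log2 fragment/vehicle ratios from an unpaired t-test on global-median-normalised Spectronaut label-free quantities, using proteins with ≥2 unique peptides.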

USP22 = target: T2, USP22 (UniProt Q9UPT9)
T2 sequence (whole entry): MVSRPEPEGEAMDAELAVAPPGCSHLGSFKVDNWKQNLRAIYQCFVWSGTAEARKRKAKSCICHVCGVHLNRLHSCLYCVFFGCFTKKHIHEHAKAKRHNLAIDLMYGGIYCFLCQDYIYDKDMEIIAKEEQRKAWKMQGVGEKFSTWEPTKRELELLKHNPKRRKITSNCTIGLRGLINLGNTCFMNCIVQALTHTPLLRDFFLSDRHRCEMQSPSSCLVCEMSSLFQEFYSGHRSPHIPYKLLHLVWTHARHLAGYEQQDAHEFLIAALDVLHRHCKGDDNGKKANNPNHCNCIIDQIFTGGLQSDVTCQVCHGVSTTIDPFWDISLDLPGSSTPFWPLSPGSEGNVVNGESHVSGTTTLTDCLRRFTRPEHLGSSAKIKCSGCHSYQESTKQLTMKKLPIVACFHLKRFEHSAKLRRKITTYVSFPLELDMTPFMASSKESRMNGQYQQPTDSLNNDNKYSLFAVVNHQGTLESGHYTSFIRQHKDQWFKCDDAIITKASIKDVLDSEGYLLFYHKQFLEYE
How it was run: as §1

USP24 = USP24 (UniProt Q9UPU5)
Sequence of USP24 (Q9UPU5 whole entry): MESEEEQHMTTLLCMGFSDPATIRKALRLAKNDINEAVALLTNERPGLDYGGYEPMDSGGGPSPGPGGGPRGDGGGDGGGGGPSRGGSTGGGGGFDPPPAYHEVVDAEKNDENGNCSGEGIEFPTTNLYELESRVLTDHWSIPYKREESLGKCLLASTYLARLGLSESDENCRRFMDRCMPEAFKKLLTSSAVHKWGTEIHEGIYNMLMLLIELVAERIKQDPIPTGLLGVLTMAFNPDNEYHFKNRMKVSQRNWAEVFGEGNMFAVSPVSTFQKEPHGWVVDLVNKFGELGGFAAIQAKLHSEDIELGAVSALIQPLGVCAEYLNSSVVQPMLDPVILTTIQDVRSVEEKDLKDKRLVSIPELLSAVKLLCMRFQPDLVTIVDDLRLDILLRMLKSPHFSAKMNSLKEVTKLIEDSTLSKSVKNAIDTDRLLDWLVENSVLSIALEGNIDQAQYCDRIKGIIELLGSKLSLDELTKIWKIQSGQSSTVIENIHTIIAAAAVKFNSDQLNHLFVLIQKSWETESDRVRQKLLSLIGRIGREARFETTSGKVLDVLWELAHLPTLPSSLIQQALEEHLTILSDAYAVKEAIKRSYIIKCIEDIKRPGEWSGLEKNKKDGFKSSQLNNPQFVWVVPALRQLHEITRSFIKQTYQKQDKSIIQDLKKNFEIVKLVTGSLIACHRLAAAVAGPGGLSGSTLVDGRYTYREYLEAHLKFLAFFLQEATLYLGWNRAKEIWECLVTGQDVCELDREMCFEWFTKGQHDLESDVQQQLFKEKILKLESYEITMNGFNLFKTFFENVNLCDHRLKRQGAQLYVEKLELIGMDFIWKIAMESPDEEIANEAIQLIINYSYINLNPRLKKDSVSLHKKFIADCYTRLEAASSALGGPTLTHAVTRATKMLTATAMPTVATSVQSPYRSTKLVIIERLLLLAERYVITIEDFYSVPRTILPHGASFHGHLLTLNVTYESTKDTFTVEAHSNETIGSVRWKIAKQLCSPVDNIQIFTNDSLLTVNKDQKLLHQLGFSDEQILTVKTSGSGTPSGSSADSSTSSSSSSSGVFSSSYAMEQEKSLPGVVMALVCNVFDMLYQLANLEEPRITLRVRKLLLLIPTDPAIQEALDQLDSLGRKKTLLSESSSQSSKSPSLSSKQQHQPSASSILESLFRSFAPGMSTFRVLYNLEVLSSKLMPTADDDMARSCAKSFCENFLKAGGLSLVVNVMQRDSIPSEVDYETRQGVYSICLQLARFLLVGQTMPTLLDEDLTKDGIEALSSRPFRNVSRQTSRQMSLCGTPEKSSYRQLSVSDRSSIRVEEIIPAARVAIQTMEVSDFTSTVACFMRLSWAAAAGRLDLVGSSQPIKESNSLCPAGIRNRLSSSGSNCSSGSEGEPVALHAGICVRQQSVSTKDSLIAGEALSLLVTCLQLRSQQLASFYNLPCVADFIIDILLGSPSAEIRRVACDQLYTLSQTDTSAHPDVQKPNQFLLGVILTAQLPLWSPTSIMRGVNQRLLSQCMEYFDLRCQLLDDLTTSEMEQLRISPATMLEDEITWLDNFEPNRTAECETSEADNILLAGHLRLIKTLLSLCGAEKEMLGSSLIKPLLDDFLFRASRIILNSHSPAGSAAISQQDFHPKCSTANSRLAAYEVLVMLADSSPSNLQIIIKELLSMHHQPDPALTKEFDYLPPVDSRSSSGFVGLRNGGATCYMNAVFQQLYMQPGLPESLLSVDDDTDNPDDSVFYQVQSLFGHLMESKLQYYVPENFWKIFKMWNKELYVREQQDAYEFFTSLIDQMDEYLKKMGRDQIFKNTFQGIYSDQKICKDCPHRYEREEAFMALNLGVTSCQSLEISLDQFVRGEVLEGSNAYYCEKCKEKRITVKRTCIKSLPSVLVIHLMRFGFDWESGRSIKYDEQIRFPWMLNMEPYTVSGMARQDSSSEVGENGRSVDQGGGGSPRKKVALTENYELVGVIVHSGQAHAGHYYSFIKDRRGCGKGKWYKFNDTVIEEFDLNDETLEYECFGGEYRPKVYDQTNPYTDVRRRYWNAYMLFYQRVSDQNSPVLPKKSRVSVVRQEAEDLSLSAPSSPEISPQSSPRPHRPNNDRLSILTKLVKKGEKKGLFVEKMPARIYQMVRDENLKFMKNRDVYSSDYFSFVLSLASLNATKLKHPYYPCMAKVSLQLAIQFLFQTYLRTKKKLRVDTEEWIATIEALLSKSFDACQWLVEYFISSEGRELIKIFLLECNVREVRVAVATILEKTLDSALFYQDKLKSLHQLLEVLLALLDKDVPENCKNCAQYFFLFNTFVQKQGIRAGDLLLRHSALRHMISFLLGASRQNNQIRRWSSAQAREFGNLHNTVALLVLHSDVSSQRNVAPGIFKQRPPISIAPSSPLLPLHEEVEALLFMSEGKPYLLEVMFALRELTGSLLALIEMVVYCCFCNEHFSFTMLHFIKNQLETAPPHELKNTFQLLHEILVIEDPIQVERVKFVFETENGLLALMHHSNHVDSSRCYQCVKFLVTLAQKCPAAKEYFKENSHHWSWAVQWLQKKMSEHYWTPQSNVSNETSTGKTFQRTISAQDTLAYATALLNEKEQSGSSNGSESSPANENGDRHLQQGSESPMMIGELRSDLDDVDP
How it was run: as §1

USP25 = target: T3, USP25 (UniProt Q9UHP3)
T3 sequence (whole entry): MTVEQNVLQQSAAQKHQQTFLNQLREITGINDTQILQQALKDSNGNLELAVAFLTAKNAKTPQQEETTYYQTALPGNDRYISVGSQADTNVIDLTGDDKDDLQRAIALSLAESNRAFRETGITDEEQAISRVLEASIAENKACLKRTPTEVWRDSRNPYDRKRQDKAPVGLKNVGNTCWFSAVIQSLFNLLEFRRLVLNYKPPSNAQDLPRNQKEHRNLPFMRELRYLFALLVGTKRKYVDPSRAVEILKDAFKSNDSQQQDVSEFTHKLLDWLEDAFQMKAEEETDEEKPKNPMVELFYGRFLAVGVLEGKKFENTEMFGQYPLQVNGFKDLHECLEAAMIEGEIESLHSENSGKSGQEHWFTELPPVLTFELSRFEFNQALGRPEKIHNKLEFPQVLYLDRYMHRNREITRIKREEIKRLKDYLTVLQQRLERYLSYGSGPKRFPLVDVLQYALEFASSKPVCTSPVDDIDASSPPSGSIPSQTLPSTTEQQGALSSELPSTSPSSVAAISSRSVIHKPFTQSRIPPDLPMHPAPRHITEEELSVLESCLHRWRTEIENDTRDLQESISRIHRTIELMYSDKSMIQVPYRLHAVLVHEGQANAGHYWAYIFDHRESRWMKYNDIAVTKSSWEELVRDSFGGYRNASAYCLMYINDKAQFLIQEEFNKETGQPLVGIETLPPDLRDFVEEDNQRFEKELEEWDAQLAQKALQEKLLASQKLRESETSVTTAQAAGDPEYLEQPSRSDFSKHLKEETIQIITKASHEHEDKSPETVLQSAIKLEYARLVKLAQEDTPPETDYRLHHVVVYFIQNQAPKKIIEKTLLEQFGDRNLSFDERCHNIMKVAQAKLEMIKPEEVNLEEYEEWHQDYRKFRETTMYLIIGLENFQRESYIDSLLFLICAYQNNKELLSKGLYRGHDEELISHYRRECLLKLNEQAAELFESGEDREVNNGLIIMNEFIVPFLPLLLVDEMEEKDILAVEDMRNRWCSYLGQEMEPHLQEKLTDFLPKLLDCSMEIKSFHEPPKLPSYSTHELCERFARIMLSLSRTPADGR
How it was run: as §1

USP28 = target: T4, USP28 (UniProt Q96RU2)
T4 sequence (whole entry): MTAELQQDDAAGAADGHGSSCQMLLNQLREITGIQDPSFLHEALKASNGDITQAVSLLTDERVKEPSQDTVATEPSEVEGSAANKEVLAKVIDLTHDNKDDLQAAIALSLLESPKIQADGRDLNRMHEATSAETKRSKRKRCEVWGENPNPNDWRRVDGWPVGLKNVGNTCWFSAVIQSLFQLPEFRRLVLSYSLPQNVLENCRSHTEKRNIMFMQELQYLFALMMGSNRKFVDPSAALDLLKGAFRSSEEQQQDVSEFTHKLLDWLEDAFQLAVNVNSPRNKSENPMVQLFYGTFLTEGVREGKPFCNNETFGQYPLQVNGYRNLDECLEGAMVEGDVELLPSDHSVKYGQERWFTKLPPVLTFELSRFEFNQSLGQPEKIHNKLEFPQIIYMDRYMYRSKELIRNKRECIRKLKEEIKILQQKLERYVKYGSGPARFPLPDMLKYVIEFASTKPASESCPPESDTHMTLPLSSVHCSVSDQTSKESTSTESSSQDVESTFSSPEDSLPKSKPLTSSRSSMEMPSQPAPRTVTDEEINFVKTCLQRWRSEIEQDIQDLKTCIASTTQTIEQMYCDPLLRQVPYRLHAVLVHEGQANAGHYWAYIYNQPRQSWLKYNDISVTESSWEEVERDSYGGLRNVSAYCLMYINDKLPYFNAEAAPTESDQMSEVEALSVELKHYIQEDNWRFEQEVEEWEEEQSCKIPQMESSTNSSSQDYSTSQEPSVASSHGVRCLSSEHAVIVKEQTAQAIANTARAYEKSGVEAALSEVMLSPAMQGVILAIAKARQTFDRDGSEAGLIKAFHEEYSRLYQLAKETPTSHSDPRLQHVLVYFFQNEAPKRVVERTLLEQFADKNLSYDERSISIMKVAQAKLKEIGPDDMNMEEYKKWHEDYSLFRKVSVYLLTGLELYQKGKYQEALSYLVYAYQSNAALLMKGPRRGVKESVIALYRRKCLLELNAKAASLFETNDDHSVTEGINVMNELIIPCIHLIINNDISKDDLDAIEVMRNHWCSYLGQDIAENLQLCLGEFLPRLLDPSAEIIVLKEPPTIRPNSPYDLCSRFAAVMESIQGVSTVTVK
How it was run: as §1

Measured: log2 ratio of Biotin-Ahx-Ub-VS probe labelling

Cc1ncc2c(n1)CCN(C(=O)CCl)C2
inactive: USP19 -0.479 | USP22 -0.119 | USP24 -0.198 | USP25 -0.361 | USP28 -0.688
